IL-1B inflam inh – inhibitors of inflammasome signaling (IL-1 beta secretion). activity change, % at 57.5 µM. actives 4.7% (n = 360,000). THP-1 LPS/ATP IL-1B secretion, AlphaLISA, 16 h; hits give low values; in the data active means activity change below about -50%; inconclusive means mostly about -30% to -49%
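THP-1 cells pretreated 1 hr with compounds (up to 57.5 uM final), then stimulated with LPS (250 ng/mL final) plus ATP (1.25 mM final); secreted IL-1B measured by AlphaLISA after 16 hr, decreased signal indicating inhibition.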
ALOX12 inh – ALOX12 (human) lipoxygenase inhibition. purified 12hLO, xylenol orange hydroperoxide absorbance. Potency, µM (doses to about 108 µM), for the others: at the highest dose activity change, negative = inhibition, usual class: inhibitors. actives 1.1% (n = 580,000). AID 1671190; further: potency means the concentration at half of the fitted maximal effect
Target sequence (P18054 whole entry, looked up): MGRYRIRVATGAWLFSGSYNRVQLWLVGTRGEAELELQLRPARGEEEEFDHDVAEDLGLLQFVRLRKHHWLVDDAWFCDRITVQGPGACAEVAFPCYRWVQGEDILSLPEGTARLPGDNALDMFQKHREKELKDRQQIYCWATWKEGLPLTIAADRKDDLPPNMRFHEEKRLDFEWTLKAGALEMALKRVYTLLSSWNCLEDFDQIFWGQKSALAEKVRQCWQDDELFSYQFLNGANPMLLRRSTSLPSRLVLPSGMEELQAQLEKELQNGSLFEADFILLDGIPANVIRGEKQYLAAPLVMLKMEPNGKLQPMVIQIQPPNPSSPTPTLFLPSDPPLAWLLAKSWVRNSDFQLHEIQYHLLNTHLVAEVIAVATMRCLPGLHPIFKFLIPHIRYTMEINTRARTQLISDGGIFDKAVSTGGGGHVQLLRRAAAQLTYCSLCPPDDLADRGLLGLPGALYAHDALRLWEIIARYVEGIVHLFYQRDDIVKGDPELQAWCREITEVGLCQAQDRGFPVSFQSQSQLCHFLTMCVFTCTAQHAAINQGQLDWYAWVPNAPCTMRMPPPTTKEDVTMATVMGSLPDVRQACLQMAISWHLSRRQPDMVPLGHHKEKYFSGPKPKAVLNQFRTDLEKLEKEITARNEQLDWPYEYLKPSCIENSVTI
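Purified human 12hLO (150 nM final) in 25 mM Hepes, 0.01% Triton X-100, pH 7.0 was preincubated 15 min at room temperature with compound. Then 40 uM arachidonic acid was added, 30 min. Hydroperoxide was read by Fe-XO absorbance ratio 573/405 nm.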
HT1080NT lethal – kills 2HG-producing HT-1080-NT fibrosarcoma cells; HT-1080-NT fibrosarcoma viability, CellTiter-Glo ATP luminescence, 48 h; Potency, µM (doses to about 46.1 µM), for the others: at the highest dose activity, negative = less viability, actives largely listed as cytotoxic; actives 1.6% (n = 360,000);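 further: NT is the 2HG producing partner of a matched IDH1 knockdown line; potency means the concentration at half of the fitted maximal effect; 0% = DMSO-treated cells and -100% = media-only wells without cells; nearly all actives have a fitted effect of over 55% in size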
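Luminescent CellTiter-Glo readout after 48 hours of compound exposure at 37 degrees C defined viability of HT-1080-NT cells. Activity was normalized to DMSO wells and cell-free media wells; concentration-response curves were fitted and assigned curve classes.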
TDP1 cell CPT – DT40-hTDP1 cell growth loss with CPT. actives 12% (n = 420,000). AID 686979. chicken DT40 Tdp1-/-;hTDP1 cells + 20 nM CPT, ATP luminescence, 48 h. Potency, µM (doses to about 46.2 µM), for the others: at the top dose activity change, negative = growth inhibition, most hits filed as inhibitors; further: potency means the concentration at half of the fitted maximal effect; nearly all actives have a fitted effect of over 55% in size
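Chicken DT40 Tdp1-/- cells complemented with human TDP1, 400 cells/well, exposed to compounds plus 20 nM camptothecin for at least 48 h at 37 C; viability read as ATP content by CellTiter-Glo luminescence.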
HT1080 IDH1KD tx – toxicity to HT-1080 IDH1 knockdown cells (counter line); HT-1080 IDH1 knockdown viability, ATP luminescence, 48 h; Potency, µM (titrated, usually from 46.1 µM), inactives show top-dose activity, negative = toxicity, actives largely listed as cytotoxic; actives 2% (n = 360,000); AID 686971;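 further: potency means the concentration at half of the fitted maximal effect; 0% = DMSO wells and -100% = cell-free medium wells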
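Viability of IDH1-knockdown HT-1080 fibrosarcoma cells was assessed by CellTiter-Glo after 48 h at 37 °C with titrated compound; concentration-effect curves were classified by fit quality and response size.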
DT40 TDP1 no CPT – qHTS for Inhibitors of human tyrosyl-DNA phosphodiesterase 1 (TDP1): qHTS in cells in absence of CPT; DT40 Tdp1-/- hTDP1 cells, no CPT, ATP luminescence, 48 h; Potency, µM (titrated, usually from 46.2 µM), inactives show at the highest dose activity change, negative = growth inhibition, usual class: inhibitors; actives 15% (n = 420,000); further: potency means the concentration at half of the fitted maximal effect; nearly all actives have a fitted effect of over 55% in size
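Growth kinetics read by CellTiter-Glo luminescence after ≥48 hr at 37 °C. Cells: DT40 Tdp1-/- stably carrying human TDP1, 400 per well, compound exposure in the absence of CPT (DMSO vehicle).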
* hit, by the source's call; i = inactive; ? = inconclusive; . = not tested or not shown; ! = not confirmed by another sample; [ ] = another dose, or the depositor's remark. The full list was thinned out, with hits kept by preference. Unless noted, the call rests on the fitted dose curve; in most records, active means well fitted curve in the direction sought with a large enough effect; inconclusive means small, poorly fitted or top-dose-only effect, or another doubt; inactive means no such curve, though single readings can be large; an effect the other way counts as inactive or inconclusive. Unless noted, on the % scale 0 is the no-effect control and ±100 the full control effect.

SMILES	IL-1B inflam inh	ALOX12 inh	HT1080NT lethal	TDP1 cell CPT	HT1080 IDH1KD tx	DT40 TDP1 no CPT
S=C(NCc1ccco1)Nc1cccc(Cl)c1	0	?	?	-12%	?	?
Cc1ccc(Nc2nc(NCCCc3ccccc3)nc3nccnc23)cc1	.	0%	.	.	.	.
N/C(=N\OCc1ccc([N+](=O)[O-])cc1)c1ccncc1	12	?	21%	-5%	1%	-9%
Cc1ccccc1C(=O)N1CCN(c2ccc(NC(=O)CSc3ccc(Cl)cc3)cc2)CC1	-72*	4%	-25%	16µM*	?	10µM*
CC1(C)CC(=O)C(C=Nc2ccc(O)cc2)=C(O)C1	26	-16%	?	?	-2%[9.24 µM]	23µM*
Nc1ccc(N=Nc2ccccc2)c(N)n1	-20	?	2%	9.4µM*!	-1%	11µM*!
CC(=O)Nc1nonc1-c1nnc(SCC(=O)Nc2cccc(C)c2C)n1-c1ccccc1	.	-1%	.	23µM*	.	26µM*
COCCNc1ccc(-c2noc([C@@H]3CCCN3Cc3ccncc3)n2)cn1	.	19%[176 µM]	.	.	.	.
Cc1ccc2c(CC(=O)Nc3ccc(F)c(S(=O)(=O)N4CCOCC4)c3)coc2c1	-2	i	2%	?	2%	?
COc1ccc(N2CC(O)=C(c3nc(-c4ccccc4)cs3)C2=N)cc1	38	3%	-11%	?	-21%	21µM*
O=C(CCn1cnc2ccccc21)N/N=C/c1ccc(O)cc1	21	12%	11%	-8%	7%	-12%
Cc1nn(Cc2ccc(Cl)cc2)c(C)c1NC(=O)c1noc2c1CCc1ccccc1-2	0	?	-18%	13µM*	-22%	13µM*
CCOC(=O)C1=C(C)N=c2s/c(=C\c3cc(OC)c(OC)c(OC)c3)c(=O)n2C1/C=C/c1ccccc1 (stereo unspecified)	2	0%	-3%	-3%	-2%	?
O=C(CSc1nccc(=O)[nH]1)Nc1ccc2ccccc2c1	17	?	5%	3%	4%	2%
CCN(CC)CCCNC(=O)c1[nH]c2ccccc2c1Sc1ccc(Cl)cc1	-76*	17%	21µM*	?	16µM*	15µM*
COc1ccc(CCN2C(=O)CN(C3CCCCCC3)C(=O)C2c2ccc(C)cc2)cc1OC (stereo unspecified)	.	?	.	?	.	23µM*
O=C(Nc1ccc(C(=O)OCc2cc(=O)n3nc(C4CC4)sc3n2)cc1)c1cccc(Cl)c1	.	-5%	.	-1%	.	-4%
CCNC(=S)NNC(=O)c1ccccc1OC(F)F	17	5%	4%	-5%	-5%	-4%
CN(C)c1ccc(CN2CCC3(CC2)C(C(=O)O)CC(=O)N3C)cn1 (stereo unspecified)	.	-5%	.	.	.	.
COc1ccc(CC2S/C(=N/N=C/c3ccc(O)cc3)NC2=O)cc1 (stereo unspecified)	4	2%	-7%	5%	-2%	-18%
CC(C)(C)CC(=O)Nc1sccc1C#N	.	75%	.	.	.	.
COc1ccc(OC)c(NC(=O)COc2ccc(-c3nnc4n3CCCC4)cc2)c1	.	12%	.	.	.	.
O=[N+]([O-])c1ccc(O)c(/C=N\N=C2c3ccccc3-c3ccccc32)c1	-23	10%	-17%	23µM*	-7%	12µM*
CCNC(=S)N/N=C/c1cn(Cc2ccccc2F)c2ccccc12	-19	40µM*	-5%	6.5µM*	2%	5.8µM*
O=C(Nc1ccc(-c2csnn2)cc1)C(Cl)(Cl)Cl	?	418%	-28%	16µM*	-7%	7.3µM*
SMILES	IL-1B inflam inh	ALOX12 inh	HT1080NT lethal	TDP1 cell CPT	HT1080 IDH1KD tx	DT40 TDP1 no CPT
CC(C)n1c(N2CCN(C(=O)Nc3ccc(Cl)cc3)CC2)nc2ccccc21	-23	5%	0%	-30%	-9%	-27%
C=C1CCC2C(C)(C)[C@H](O)CC[C@@]2(C)[C@@H]1COc1cc(=O)oc2ccccc12 (stereo partly specified)	-13	13%	?	?	?	?
COc1ccc(-c2nc3c(C)cc(Br)cn3c2CC(C)(C)C)cc1OC	13	32µM*	4%	-22%	-6%	-22%
COc1cccc(C(=O)N(C)C2CCc3ccccc32)c1 (stereo unspecified)	.	8%[176 µM]	.	.	.	.
ClC(=Nc1cccc2ccccc12)N(c1ccccc1)c1ccccc1	.	.	.	18µM*	.	11µM*
Cc1ccc(CNC(=O)c2cc3c(C)nc4ccccc4c3o2)cc1	13	-19%	4%	9.2µM*	-1%	7.3µM*
CCCCn1c(SCC(=O)N2c3ccccc3Sc3ccccc32)nc2c1c(=O)n(C)c(=O)n2C	?	-4%	-29%	?	?	26µM*
N#Cc1c(Nc2ccc(Cl)cc2)s[nH]c1=O	-73*	?	-6%	15µM*	?	12µM*
C/C(=N\NC(=O)c1ccc(N/N=C(\C)c2ccncc2)cc1)c1ccncc1	-82*	-28%	-7%	?	-25%	21µM*
CSCCC(NC(=O)COc1ccccc1)C(=O)N1CCN(c2ccccc2Cl)CC1 (stereo unspecified)	-10	4%	2%	?	-8%	?
CCOc1cccc(C(=O)NC(=S)Nc2ccc3c(c2)OCCO3)c1	-54*	16µM*	18%	-16%	14%	?
COc1cc(OC)nc(N2C[C@H]3OC(=O)N(CCN4CCCCC4)[C@H]3C2)n1	.	-19%	.	.	.	.
COc1ccc(C(CNC(=O)c2cc3ccccc3o2)N2CCCC2)cc1 (stereo unspecified)	-2	-18%	0%	?	-3%	?
CCN(CC)S(=O)(=O)c1cccc(C(=O)c2c(C)cc3ccccn23)c1	1	-15%	0%	?	-14%	21µM*
COc1ccc2nc(/N=C(\N)NC(=O)N3c4ccccc4Sc4ccccc43)nc(C)c2c1	4	?	7%	13µM*	-12%	16µM*
COc1ccc(C(CNC(=O)c2ccc(-c3nc4ccccc4s3)o2)N2CCCC2)cc1 (stereo unspecified)	-16	200%	?	23µM*	-27%	21µM*
O=C(CSc1nc2ccccc2c(=O)n1-c1ccccc1Cl)Nc1cccc(S(=O)(=O)N2CCOCC2)c1	-12	-7%	-6%	15µM*	-9%	?
Cc1cc(C(C)(C)C)oc1C(=O)O	7	432%	7%	-4%	10%	0%
c1ccc(NC2=NCCCCS2)cc1	12	0%	1%	-26%	-5%	-4%
